Nrf2 ARE act = qHTS of Nrf2 Activators; AREc32 ARE-luciferase reporter (MCF7-derived line), luminescence, 24 h; Potency, µM (highest dose often 46.1 µM), without a hit: at the top dose activation, hits mostly activators; hit rate 0.31% among 410,000; AID 624171, 2012; also: % of control where 0% means no effect; nearly all actives have a fitted effect of over 65% in size
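AREc32_Fluc, 1000 cells/well, OPTI-MEM + 5% FBS, o/n 37 deg C 5% CO2; 23 nL cpd by pin tool, 24 hr; Steady-Glo 30 min RT, luminescence.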
Nrf2 inh = Nrf2 qHTS screen for inhibitors | A549 ARE-Fluc reporter, luciferase luminescence, 18-24 h | Potency, µM (highest dose often 46 µM), without a hit: at the highest dose activity change, negative = inhibition, most hits filed as inhibitors | hit rate 2.1% among 360,000; also: % is scaled to controls: 0 for no effect and ±100 for the full control effect; nearly all actives have a fitted effect of over 60% in size
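In this cell-based qHTS, ARE-driven firefly luciferase in A549 cells reports Nrf2 activity; the luminescent signal after BugLite lysis is the measured value, with a prior CellTiter-Fluor read for cell health.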
A549 viability = Nrf2 qHTS screen for inhibitors: counterscreen for cytotoxicity; A549 ARE-Fluc cells, CellTiter-Fluor viability, 18-24 h; Potency, µM (top dose mostly 46 µM), without a hit: at the top dose activity change, negative = cytotoxicity, hits mostly inhibitors; hit rate 0.16% among 390,000; also: % is scaled to controls: 0 for no effect and ±100 for the full control effect
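A549 ARE_Fluc cells in 5% FBS OPTI-MEM were exposed to compounds in concentration-response for 18-24 h at 37 deg C. Viability was read by CellTiter-Fluor fluorescence (Ex 405/Em 525) after 30 min, before the luciferase read.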
HepG2 tox = qHTS for Inhibitors of TGF-b: Cytotox Counterscreen; HepG2 CAGA-GFP viability, ATP luminescence, 18 h; Potency, µM (top dose mostly 46.1 µM), inactives show at the top dose activity change, negative = cytotoxicity, most hits filed as cytotoxic; hit rate 0.76% among 410,000; AID 588856, 2011
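HepG2 CAGA-GFP cells (1000/well, DMEM with 1% FBS) received compound, then TGF-beta at 500 pg/mL final, and were incubated 18 hours at 37 degrees C. Viability was read by CellTiter-Glo luminescence. Media-only wells were set as complete cell-killing and DMSO as no toxicity.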
TGFb inhibitor = qHTS for Inhibitors of TGF-b; hit rate 1.2% among 410,000; Potency, µM (highest dose often 46.1 µM), for inactives: at the top dose activity, negative = inhibition, most hits filed as inhibitors; HepG2 CAGA-GFP TGF-b/SMAD3 reporter, GFP fluorescence, 18 h; TGF-beta stimulated, 500 pg/mL final; also: % is scaled to controls: 0 for no effect and ±100 for the full control effect; nearly all actives have a fitted effect of over 65% in size
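Smad-responsive CAGA-GFP expression was quantified in HEPG2 cells exposed to compounds and 500 pg/mL final TGF-beta for 18 h at 37 degrees C; unstimulated wells defined full inhibition.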
Starred values were filed as active, the others as inactive. Compounds with a hit are over-represented: about 3.6% of the library has one in this group of screens. Calls follow the shape of the dose curve; as a rule, active = well fitted curve in the direction sought with a large enough effect; inconclusive = small, poorly fitted or top-dose-only effect, or another doubt; inactive = no such curve, though single readings can be large; an effect the other way counts as inactive or inconclusive. Potency is read from the fitted curve at half-maximal effect.

Results for COc1ccccc1NS(=O)(=O)c1cccc(C(=O)N/N=C/c2ccc([N+](=O)[O-])o2)c1 ?
Nrf2 ARE act: inconclusive; Nrf2 inh: inconclusive; A549 viability: -20%; HepG2 tox: -110%; TGFb inhibitor: 7.1µM*

Results for CCOC(=O)C1CCN(C(=O)c2cc(CN3C(=O)c4ccccc4C3=O)ccc2OCC)CC1 ?
Nrf2 ARE act: -1%; Nrf2 inh: 6%; A549 viability: 1%; HepG2 tox: -10%; TGFb inhibitor: 1%

Results for COc1ccc2c(Sc3ccc(Cl)cc3)c(C(=O)NCCCN3CCCCC3)[nH]c2c1 ?
Nrf2 ARE act: -3%; Nrf2 inh: inconclusive; A549 viability: 2%; HepG2 tox: 16µM*; TGFb inhibitor: inconclusive

How did CC(=O)N1CCCc2cc(S(=O)(=O)N3CCCC(C(=O)NCc4ccc(C)cc4)C3)ccc21 (stereo unspecified) do in these assays?
Nrf2 ARE act: 2%; Nrf2 inh: 5.8µM*; A549 viability: -5%; HepG2 tox: 6%; TGFb inhibitor: inconclusive

What do the screens show for `CC(C)(CNC(=S)NCCc1ccccc1)CNC(=S)NCCc1ccccc1`?
Nrf2 ARE act: -1%; Nrf2 inh: inconclusive; A549 viability: inconclusive; HepG2 tox: -39%; TGFb inhibitor: 16µM*

Results for O=S(=O)(NCC(c1cccs1)S(=O)(=O)c1ccccc1)c1ccc(F)cc1 (stereo unspecified) ?
Nrf2 ARE act: inconclusive; A549 viability: 4%; HepG2 tox: -59%; TGFb inhibitor: 4µM*

What do the screens show for `Clc1cccc(-c2nc(-c3ccccn3)no2)c1`?
Nrf2 ARE act: inconclusive; Nrf2 inh: inconclusive; A549 viability: -4%; HepG2 tox: -36%; TGFb inhibitor: inconclusive

How did Cc1nc([N+](=O)[O-])c(Sc2nc3ccc([N+](=O)[O-])cc3[nH]2)n1Cc1ccccc1 do in these assays?
Nrf2 ARE act: -2%; Nrf2 inh: -15%; A549 viability: -21%; HepG2 tox: 10µM*; TGFb inhibitor: -90%

Results for N#Cc1cccc(NC(=O)CSc2ccc3c4c(cccc24)C(=O)c2ccccc2-3)c1 ?
Nrf2 ARE act: inconclusive; Nrf2 inh: inconclusive; A549 viability: 26µM*; HepG2 tox: -33%; TGFb inhibitor: 30%

What do the screens show for `O=C(N/N=C(\c1ccccc1)c1cccnc1)C(O)(c1ccccc1)c1ccccc1`?
Nrf2 ARE act: 0%; Nrf2 inh: -16%; A549 viability: 1%; HepG2 tox: 11µM*; TGFb inhibitor: -15%

Results for O=C(c1ccc(NS(=O)(=O)c2ccc(F)cc2)cc1)N1CCCCC1 ?
Nrf2 ARE act: 0%; Nrf2 inh: -22%; A549 viability: 1%; HepG2 tox: 26%; TGFb inhibitor: -8%

Results for CC(=O)N1CCCc2cc(S(=O)(=O)Nc3ccc(OC(F)(F)F)cc3)ccc21 ?
Nrf2 ARE act: 6%; A549 viability: -14%; HepG2 tox: -20%; TGFb inhibitor: inconclusive

What do the screens show for `Cc1cccc2sc(N(Cc3cccnc3)C(=O)CCS(=O)(=O)c3ccccc3)nc12`?
Nrf2 ARE act: 22µM*; A549 viability: 4%; HepG2 tox: 20µM*; TGFb inhibitor: 11µM*

Results for O=c1c(Cl)c2oc3ccccc3nc-2c2ccccc12 ?
Nrf2 ARE act: 6%; Nrf2 inh: inconclusive; A549 viability: inconclusive; HepG2 tox: -48%; TGFb inhibitor: 5µM*

How did CCCCNC(=O)CNC(=S)N(Cc1ccccc1)Cc1cccs1 do in these assays?
Nrf2 ARE act: 2%; Nrf2 inh: 23µM*; A549 viability: -16%; HepG2 tox: -2%; TGFb inhibitor: -27%

What do the screens show for `Cc1ccc(NS(=O)(=O)c2ccc3oc(=O)ccc3c2)cc1Cl`?
Nrf2 ARE act: 3%; Nrf2 inh: inconclusive; A549 viability: 3%; HepG2 tox: -13%; TGFb inhibitor: inconclusive

Results for Cn1c(N)c(C(=O)CSc2nnc(Cc3cccs3)n2C2CC2)c(=O)n(C)c1=O ?
Nrf2 ARE act: 2%; Nrf2 inh: 7%; A549 viability: 1%; HepG2 tox: 10%; TGFb inhibitor: 1%

Results for O=C(N/N=C/c1cc([N+](=O)[O-])ccc1O)c1ccc(COc2ccc3c(c2)CCC3)o1 ?
Nrf2 ARE act: 2%; Nrf2 inh: -14%; A549 viability: inconclusive; HepG2 tox: -49%; TGFb inhibitor: 4.5µM*

How did CCN1CCN(C(=O)c2ccc3c(c2)N(Cc2cccc(Cl)c2)C(=O)c2ccccc2S3=O)CC1 (stereo unspecified) do in these assays?
Nrf2 ARE act: 0%; A549 viability: 7%; HepG2 tox: -30%; TGFb inhibitor: -30%

What do the screens show for `Cc1ccc(-n2cc(CNCCCn3ccnc3C)c(-c3ccc(F)cc3)n2)cc1`?
Nrf2 ARE act: 4%; Nrf2 inh: -16%; A549 viability: 26µM*; HepG2 tox: 13µM*; TGFb inhibitor: inconclusive

How did COc1ccc(CNc2ncnc3c2[nH]c2cc(OC)c(OC)cc23)cc1 do in these assays?
Nrf2 ARE act: 6%; Nrf2 inh: -16%; A549 viability: 1%; HepG2 tox: -17%; TGFb inhibitor: -13%

How did O=C(NC1CCCC1)c1ccc(CS(=O)(=O)c2cccc(C(F)(F)F)c2)o1 do in these assays?
Nrf2 ARE act: 0%; Nrf2 inh: -8%; A549 viability: 8%; HepG2 tox: -1%; TGFb inhibitor: 0%

How did O=C1c2ccccc2C(=O)c2c(NCc3cccnc3)cccc21 do in these assays?
Nrf2 ARE act: 0%; Nrf2 inh: -9%; A549 viability: -1%; HepG2 tox: -21%; TGFb inhibitor: -19%

How did CN(C)c1cc[n+](CC(=O)Nc2ccc(OC(F)F)cc2)cc1 do in these assays?
Nrf2 ARE act: 2%; Nrf2 inh: 23µM*; A549 viability: -7%; HepG2 tox: -15%; TGFb inhibitor: inconclusive

Results for COC(CN(C)C(=O)C1CCC(CNS(=O)(=O)c2ccccc2)CC1)OC (stereo unspecified) ?
Nrf2 ARE act: -1%; Nrf2 inh: 6%; A549 viability: 9%; HepG2 tox: 1%; TGFb inhibitor: 13%

What do the screens show for `Cn1c(/C(C#N)=C(\O)c2cc(Cl)sc2Cl)nc2ccccc21`?
Nrf2 ARE act: 1.4µM*; Nrf2 inh: 2%; A549 viability: 3%; HepG2 tox: -32%; TGFb inhibitor: inconclusive

What do the screens show for `CCCCCSc1nnc2c(n1)OC(c1cccn1C)N(C(C)=O)c1ccccc1-2` (stereo unspecified)?
Nrf2 ARE act: 0%; Nrf2 inh: 1%; A549 viability: -1%; HepG2 tox: 4%; TGFb inhibitor: -28%
